Inconclusive results are not listed. Active and inactive are the calls of the source. Unless noted, the call rests on the fitted dose curve; in most records, active means well fitted curve in the direction sought with a large enough effect in the repeat runs; inconclusive means weak or mixed curves; inactive means no such curve, though single readings can be large; an effect the other way counts as inactive or inconclusive.

Test [1] is described as follows: qHTS assay to identify small molecule antagonists of the sonic hedgehog signaling (Shh) pathway (AID 1259369; calls by dose curve; further: nearly all actives have a fitted effect of over 45% in size; further: potency means the concentration at half of the fitted maximal effect). Summed up: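 Screening used 3T3Gli1-Luc cells at 2,000 per well, compounds delivered in DMSO, and conditioned medium as agonist stimulus; plates incubated 24hr at 37 C and 5% CO2 before a 30min luciferase step.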
(In general: Quantitative high-throughput screening tests each substance at several concentrations.)

Test [2] is described as follows: qHTS assay to identify small molecule agonists of the androgen receptor (AR) signaling pathway in the presence of an antagonist - cell viability counter screen (AID 1259379). Further: nearly all actives have a fitted effect of over 25% in size. Further: potency means the concentration at half of the fitted maximal effect. Summed up:
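In MDA-kb2 cells (human breast carcinoma, MMTV-luciferase), compounds at 15 concentrations plus 3.0uM nilutamide; 16 hr, 37C, 0% CO2; CellTiter-Fluor fluorescence read for viability.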

Test [3] is described as follows: qHTS assay to identify small molecule agonists of the estrogen receptor beta (ER-beta) signaling pathway - cell viability counter screen (AID 1259380). Further: nearly all actives have a fitted effect of over 30% in size. Further: potency means the concentration at half of the fitted maximal effect. Summed up:
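Viability of ER-beta-UAS-bla HEK293T cells was determined by CellTiter-Glo luminescence following 16 hr treatment with test compounds at 37C.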

In test [4] the target is Estrogen receptor (Homo sapiens) (UniProt P03372). Put plainly: qHTS assay to identify small molecule agonists of the estrogen receptor alpha (ER-alpha) signaling pathway in the presence of an antagonist (AID 1259383; calls by dose curve; further: nearly all actives have a fitted effect of over 15% in size; further: potency means the concentration at half of the fitted maximal effect; on activation: top concentration of the series differs between compounds). Summed up: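 In VM7Luc4E2 cells, 4,000 per well, compounds at 15 concentrations were co-incubated 22hr at 37C with 10.0nM final ICI-182,780. Luminescence from the stably transfected 4×ERE-luciferase reporter was recorded 30min after ONE-Glo addition.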
Estrogen receptor (Homo sapiens), sequence (P03372 whole entry, looked up): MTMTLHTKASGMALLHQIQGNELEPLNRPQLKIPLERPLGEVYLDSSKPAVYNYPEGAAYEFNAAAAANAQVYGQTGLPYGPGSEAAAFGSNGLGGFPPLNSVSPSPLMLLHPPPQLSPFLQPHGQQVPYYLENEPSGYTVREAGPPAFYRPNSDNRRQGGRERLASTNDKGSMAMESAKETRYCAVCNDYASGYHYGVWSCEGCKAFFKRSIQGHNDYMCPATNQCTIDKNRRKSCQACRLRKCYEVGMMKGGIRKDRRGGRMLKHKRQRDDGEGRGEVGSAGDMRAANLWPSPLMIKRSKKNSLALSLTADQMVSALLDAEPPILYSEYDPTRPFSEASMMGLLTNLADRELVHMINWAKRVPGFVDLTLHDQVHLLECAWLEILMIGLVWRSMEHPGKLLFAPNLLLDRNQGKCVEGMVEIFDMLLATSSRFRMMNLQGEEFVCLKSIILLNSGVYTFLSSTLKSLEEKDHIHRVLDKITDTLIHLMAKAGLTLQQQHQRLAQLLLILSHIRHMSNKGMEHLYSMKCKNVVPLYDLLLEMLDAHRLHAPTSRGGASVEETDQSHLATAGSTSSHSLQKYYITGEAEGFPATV

Test [5] is described as follows: qHTS assay to identify small molecule agonists of the estrogen receptor alpha (ER-alpha) signaling pathway in the presence of an antagonist - cell viability counter screen (AID 1259386).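 Further: cells exposed to compounds for 22 h at 37 °C before the viability read; nearly all actives have a fitted effect of over 30% in size.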 Further: potency means the concentration at half of the fitted maximal effect. Summed up: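 Fluorescent CellTiter-Fluor viability signal from VM7Luc4E2 cells, with the reagent added during the final hour of a 22hr compound exposure at 37C in the presence of 10.0nM ICI-182,780.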

In test [6] the target is Progesterone receptor (Homo sapiens) (UniProt P06401). Put plainly: qHTS assay to identify small molecule agonists of the progesterone receptor (PR) signaling pathway (AID 1346784; calls by dose curve; further: nearly all actives have a fitted effect of over 30% in size). Summed up: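 Compounds were tested for PR agonism in HEK 293T cells bearing a beta-lactamase gene under UAS control. Treatment lasted 16 hr at 37C; signal came from fluorescence of a FRET substrate.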
Progesterone receptor (Homo sapiens), sequence (P06401 whole entry, looked up): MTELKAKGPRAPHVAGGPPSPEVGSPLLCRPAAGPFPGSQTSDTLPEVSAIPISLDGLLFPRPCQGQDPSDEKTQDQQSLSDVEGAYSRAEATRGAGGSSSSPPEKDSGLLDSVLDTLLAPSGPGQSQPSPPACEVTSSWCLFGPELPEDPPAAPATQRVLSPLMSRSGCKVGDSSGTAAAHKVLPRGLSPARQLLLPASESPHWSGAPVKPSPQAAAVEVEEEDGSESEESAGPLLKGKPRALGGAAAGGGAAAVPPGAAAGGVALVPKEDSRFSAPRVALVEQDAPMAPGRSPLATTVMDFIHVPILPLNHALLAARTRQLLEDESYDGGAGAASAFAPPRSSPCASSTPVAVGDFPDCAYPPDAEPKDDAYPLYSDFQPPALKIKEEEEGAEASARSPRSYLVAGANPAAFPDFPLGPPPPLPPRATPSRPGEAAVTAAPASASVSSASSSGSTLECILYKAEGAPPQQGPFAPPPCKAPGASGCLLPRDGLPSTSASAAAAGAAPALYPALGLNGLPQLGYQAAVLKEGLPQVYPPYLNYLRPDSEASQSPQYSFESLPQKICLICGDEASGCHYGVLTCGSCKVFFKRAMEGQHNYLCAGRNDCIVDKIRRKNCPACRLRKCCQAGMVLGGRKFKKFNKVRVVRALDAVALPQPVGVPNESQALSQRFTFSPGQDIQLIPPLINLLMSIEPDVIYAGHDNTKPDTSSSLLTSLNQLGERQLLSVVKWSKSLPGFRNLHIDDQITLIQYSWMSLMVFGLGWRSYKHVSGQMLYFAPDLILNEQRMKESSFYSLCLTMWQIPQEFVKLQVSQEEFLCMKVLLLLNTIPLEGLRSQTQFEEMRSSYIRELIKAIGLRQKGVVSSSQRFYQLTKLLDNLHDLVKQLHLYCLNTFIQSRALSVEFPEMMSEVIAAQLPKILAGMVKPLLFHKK

The target is the same in test [7]. Put plainly: qHTS assay to identify small molecule antagonists of the progesterone receptor (PR) signaling pathway (AID 1346795; active means well fitted inhibition curve with a large enough effect in the signal ratio in the repeat runs, not every such curve was filed as active; the % refers to the signal ratio; further: potency means the concentration at half of the fitted maximal effect). Summed up:
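In HEK293T cells bearing the PR-UAS-bla reporter, compound effects on promegestone-driven (1 nM) beta-lactamase expression are assessed after 16 hr using a fluorescent FRET substrate incubated 2 hr at room temperature.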

The nature of test [8]: qHTS assay to identify small molecule antagonists of the progesterone receptor (PR) signaling pathway - cell viability counter screen (AID 1346798). Further: series mostly up to about 92 µM; nearly all actives have a fitted effect of over 50% in size. Summed up:
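Following a 4 hr attachment, PR-UAS-bla HEK293T cells in charcoal-stripped FBS medium were exposed to compounds with R5020 for 16 hr; CellTiter-Glo was added and luminescence read after 30 min at room temperature.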

The nature of test [9]: qHTS assay to identify small molecule agonists of the progesterone receptor (PR) signaling pathway - cell viability counter screen (AID 1346799; calls by dose curve; further: nearly all actives have a fitted effect of over 45% in size). Summed up: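 Here, 3,000 PR-UAS-bla HEK293T cells per well were treated with compounds for 16 hr after a 6 hr preincubation at 37C and 5% CO2; cell viability is the CellTiter-Glo luminescence signal.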
Test [10] can be described thus: qHTS assay to identify small molecule antagonists of the TGF-beta/Smad signaling pathway - cell viability counter screen (AID 1346824). Further: nearly all actives have a fitted effect of over 50% in size. Summed up:
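Cytotoxicity counter-screen run in the same wells as the beta-lactamase Smad reporter read: CellTiter-Glo luminescence after 30 min at room temperature. HEK 293T SBE-bla cells had 5 hr compound exposure at 37 C with TGF-beta1 (0.25 ng/mL stock).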

The nature of test [11]: qHTS assay to identify small molecule agonists of the TGF-beta/Smad signaling pathway - cell viability counter screen (AID 1346829). Further: top concentration of the series differs between compounds; nearly all actives have a fitted effect of over 45% in size. Summed up:
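Cytotoxicity counter screen: CellTiter-Glo luminescence (30 min, room temperature) measured in the SBE-bla HEK 293T reporter wells after 5 hr compound treatment at 37 C and the 2 hr substrate step.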

Test [12] is described as follows: qHTS assay to identify small molecule agonists of the TGF-beta/Smad signaling pathway (AID 1346859; active means well fitted activation curve with a large enough effect in the signal ratio in the repeat runs, not every such curve was filed as active; the % refers to the signal ratio; further: series mostly up to about 77 µM). Summed up:
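Each well held 4,000 SBE-bla HEK 293T cells incubated overnight before compound addition; 5 hr later the cleavable FRET substrate went on for 2 hr at room temperature, and fluorescence was read at two emissions.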

In test [13] the target is Thyrotropin-releasing hormone receptor (Homo sapiens) (UniProt P34981). Put plainly: qHTS assay to identify small molecule agonists of the thyrotropin-releasing hormone receptor (TRHR) signaling pathway (AID 1346891; calls by dose curve; further: series mostly up to about 58 µM). Summed up:
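Screening of agonists relied on calcium signalling in HEK293 cells expressing human TRHR: dye loading 2 h at 37 °C preceded compound addition and a 3-min fluorescence time course.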

For test [14], the target named is Thyrotropin receptor (Homo sapiens) (UniProt P16473). The experiment in a line: qHTS assay to identify small molecule antagonists of the thyroid stimulating hormone receptor (TSHR) signaling pathway (AID 1259385; calls by dose curve; further: nearly all actives have a fitted effect of over 20% in size). Summed up:
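Antagonist mode: compound-treated TSHR-expressing HEK293 cells were stimulated with 1.5 ng/mL TSH (final) in presence of Ro20-1724 for 30 min at RT. HTRF cAMP detection after 1 h; each compound tested at 15 concentrations, triplicate.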

Test [15] has as its target Thyrotropin-releasing hormone receptor (Homo sapiens) (UniProt P34981). The experiment in a line: qHTS assay to identify small molecule antagonists of the thyrotropin-releasing hormone receptor (TRHR) signaling pathway (AID 1346877; active means well fitted inhibition curve with a large enough effect in the repeat runs, not every such curve was filed as active; further: series mostly up to about 51 µM). Summed up: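 In this cell-based calcium flux format, HEK293 cells expressing TRHR received test compound for 5 min before the agonist TRH (1 nM final). Dye loading lasted 2 h at 37 °C.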

Test [16] has as its target Estrogen receptor beta (Homo sapiens) (UniProt Q92731). The experiment in a line: qHTS assay to identify small molecule agonists of the estrogen receptor beta (ER-beta) signaling pathway (AID 1259377; active means well fitted activation curve with a large enough effect in the signal ratio in the repeat runs, not every such curve was filed as active; the % refers to the signal ratio). Summed up: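 Read-out: beta-lactamase FRET fluorescence. Cell line: ER-beta-UAS-bla HEK293T in 2% charcoal-stripped FBS. Exposure: 16 hr at 37C. Substrate step: 2 h at room temperature.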

Test [17] shares this target. Put plainly: qHTS assay to identify small molecule antagonists of the estrogen receptor beta (ER-beta) signaling pathway (AID 1259378; active means well fitted inhibition curve with a large enough effect in the signal ratio in the repeat runs, not every such curve was filed as active; the % refers to the signal ratio). Summed up: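 Antagonist mode: compounds added to beta-lactamase reporter HEK293T ER-beta-UAS cells stimulated with E2 (1nM final), 16 hr at 37C. LiveBLAzer B/G FRET substrate, 2 hours room temperature, fluorescence read-out.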
The target in test [18] is Androgen receptor (Homo sapiens) (UniProt P10275). The experiment in a line: qHTS assay to identify small molecule agonists of the androgen receptor (AR) signaling pathway in the presence of an antagonist (AID 1259381; calls by dose curve; further: nearly all actives have a fitted effect of over 15% in size). Summed up: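 Here, 15-concentration compound series were pin-transferred onto MDA-kb2 MMTV-luciferase cells already dosed with nilutamide (3.0uM final). After 16hr at 37C, ONE-Glo was added and luminescence read 30min later at room temperature.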
Androgen receptor (Homo sapiens), sequence (P10275 whole entry, looked up): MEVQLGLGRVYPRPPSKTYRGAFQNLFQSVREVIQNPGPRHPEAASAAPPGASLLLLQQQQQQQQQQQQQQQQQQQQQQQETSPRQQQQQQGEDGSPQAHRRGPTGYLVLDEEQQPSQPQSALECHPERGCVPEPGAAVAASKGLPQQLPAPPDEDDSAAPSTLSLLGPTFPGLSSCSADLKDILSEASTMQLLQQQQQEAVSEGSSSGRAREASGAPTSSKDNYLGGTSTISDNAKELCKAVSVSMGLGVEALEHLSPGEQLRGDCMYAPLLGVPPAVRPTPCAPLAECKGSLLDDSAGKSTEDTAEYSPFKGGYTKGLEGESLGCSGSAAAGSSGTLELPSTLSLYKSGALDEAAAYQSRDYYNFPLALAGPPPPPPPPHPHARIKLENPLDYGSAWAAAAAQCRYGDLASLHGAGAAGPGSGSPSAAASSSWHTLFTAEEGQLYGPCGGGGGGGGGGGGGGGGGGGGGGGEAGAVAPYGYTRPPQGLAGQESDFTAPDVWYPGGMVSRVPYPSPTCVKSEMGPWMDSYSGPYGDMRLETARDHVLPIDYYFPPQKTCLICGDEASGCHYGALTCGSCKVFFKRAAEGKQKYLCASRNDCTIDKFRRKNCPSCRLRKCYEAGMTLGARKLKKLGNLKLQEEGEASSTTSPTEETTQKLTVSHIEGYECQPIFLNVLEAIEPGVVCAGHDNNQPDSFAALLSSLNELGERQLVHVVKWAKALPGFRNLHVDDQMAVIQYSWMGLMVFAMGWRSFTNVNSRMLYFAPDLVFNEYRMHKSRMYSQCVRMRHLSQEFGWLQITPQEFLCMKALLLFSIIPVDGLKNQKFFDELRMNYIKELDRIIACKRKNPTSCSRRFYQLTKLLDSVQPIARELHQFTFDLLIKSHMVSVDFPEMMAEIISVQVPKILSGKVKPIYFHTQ

Test [19] in a line: qHTS assay to identify small molecule antagonists of the estrogen receptor beta (ER-beta) signaling pathway - cell viability counter screen (AID 1259382). Further: nearly all actives have a fitted effect of over 55% in size. Further: potency means the concentration at half of the fitted maximal effect. Summed up:
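Tox21 10K library tested in qHTS format on ER-beta-bla HEK293T cells stimulated with 1nM E2; 16 hr treatment at 37C. Same-well CellTiter-Glo luminescence served as the cell viability measure.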

Test [20] is described as follows: qHTS assay to identify small molecule agonists or antagonists of the thyroid stimulating hormone receptor (TSHR) signaling pathway - wild type cell line counter screen (AID 1259384; calls by dose curve). Summed up: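 Counter screen in untransfected Hek293: compounds (15-point titration, triplicate) plus phosphodiesterase inhibitor Ro20-1724 added after 18 h plating; 30 min RT. Intracellular cAMP via competitive d2/cryptate immunoassay, 1 h incubation.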

Thyrotropin-releasing hormone receptor (Homo sapiens), sequence (P34981 whole entry, looked up): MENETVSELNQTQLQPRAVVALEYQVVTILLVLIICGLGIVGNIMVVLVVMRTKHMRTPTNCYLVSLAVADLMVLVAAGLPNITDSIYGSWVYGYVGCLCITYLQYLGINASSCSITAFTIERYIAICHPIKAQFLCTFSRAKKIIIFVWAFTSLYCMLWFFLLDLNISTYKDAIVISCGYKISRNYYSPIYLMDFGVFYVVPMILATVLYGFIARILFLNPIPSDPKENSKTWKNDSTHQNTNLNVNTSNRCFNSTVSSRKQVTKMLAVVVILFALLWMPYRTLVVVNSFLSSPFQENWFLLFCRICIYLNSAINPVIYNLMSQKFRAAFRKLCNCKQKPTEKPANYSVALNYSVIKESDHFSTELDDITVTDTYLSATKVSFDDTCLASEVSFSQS
Thyrotropin receptor (Homo sapiens), sequence (P16473 whole entry, looked up): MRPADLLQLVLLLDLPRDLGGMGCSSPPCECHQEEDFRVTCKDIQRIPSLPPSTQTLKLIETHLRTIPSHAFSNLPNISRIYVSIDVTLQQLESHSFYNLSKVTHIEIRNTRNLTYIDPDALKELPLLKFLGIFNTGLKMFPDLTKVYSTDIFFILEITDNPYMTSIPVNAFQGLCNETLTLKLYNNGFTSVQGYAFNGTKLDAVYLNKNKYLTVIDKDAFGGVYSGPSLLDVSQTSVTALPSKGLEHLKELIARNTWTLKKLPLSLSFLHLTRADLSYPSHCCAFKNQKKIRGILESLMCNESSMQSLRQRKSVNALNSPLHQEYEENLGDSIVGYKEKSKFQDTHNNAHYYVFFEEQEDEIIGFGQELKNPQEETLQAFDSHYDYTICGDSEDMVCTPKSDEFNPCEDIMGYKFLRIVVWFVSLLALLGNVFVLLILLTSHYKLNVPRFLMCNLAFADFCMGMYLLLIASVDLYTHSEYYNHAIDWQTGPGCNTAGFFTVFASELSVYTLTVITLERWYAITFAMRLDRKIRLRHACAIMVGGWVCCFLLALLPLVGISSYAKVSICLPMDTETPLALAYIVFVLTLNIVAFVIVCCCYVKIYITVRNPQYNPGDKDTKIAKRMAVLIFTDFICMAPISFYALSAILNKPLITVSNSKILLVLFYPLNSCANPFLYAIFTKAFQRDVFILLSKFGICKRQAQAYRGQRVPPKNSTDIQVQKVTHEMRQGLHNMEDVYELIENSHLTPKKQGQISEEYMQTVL
Estrogen receptor beta (Homo sapiens), sequence (Q92731 whole entry, looked up): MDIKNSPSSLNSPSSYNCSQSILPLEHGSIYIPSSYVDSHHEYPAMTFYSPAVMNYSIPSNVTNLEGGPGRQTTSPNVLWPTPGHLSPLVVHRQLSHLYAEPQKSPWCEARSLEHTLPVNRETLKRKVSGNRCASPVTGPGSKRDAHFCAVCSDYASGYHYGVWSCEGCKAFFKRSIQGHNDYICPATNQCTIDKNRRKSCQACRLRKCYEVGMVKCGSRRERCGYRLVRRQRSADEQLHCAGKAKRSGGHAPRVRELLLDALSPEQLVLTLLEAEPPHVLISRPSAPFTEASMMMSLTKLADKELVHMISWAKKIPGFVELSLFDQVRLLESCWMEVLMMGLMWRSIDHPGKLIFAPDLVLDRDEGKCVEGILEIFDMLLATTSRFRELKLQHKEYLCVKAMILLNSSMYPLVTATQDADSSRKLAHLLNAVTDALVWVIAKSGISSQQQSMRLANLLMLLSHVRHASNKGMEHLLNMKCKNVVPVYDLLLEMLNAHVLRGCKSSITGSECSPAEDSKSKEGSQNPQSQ

In the case of `Nc1ccc(N=Nc2ccccc2)c(N)c1`, the Potency result in [1], in [4], in test [6], in test [8], in test [9] and in test [10] was “inactive” each time. The Potency entry in [11], in [12] and in test [13] was “inactive” each time. Further, the Potency in test [2] was 26.7 µM (active); in test [3], 26.7 µM (active); in test [5] it was 26.7 µM (active); in test [7], 47.5 µM (active).

For the compound `CCCCCCCCC(CCCCCC)C(=O)O` (stereo unspecified), the Potency entry in test [1], in test [2], in test [14], in [5], in [6] and in [10] was “inactive” in each case. In addition, the Potency entry in test [11], in test [12] and in test [13] was “inactive” in each case. Also, the Potency in test [3] is 8.63 µM (active). In [15], the outcome was inactive.

As for `CC/C=C1/OC(=O)c2ccccc21`, the Potency result in [16], in [17], in [2], in [3], in test [18] and in test [19] was “inactive” throughout. Further, the Potency result in test [5], in test [6], in test [7], in test [8], in [10] and in test [11] was “inactive” throughout. The Potency result in [12] and in [13] was “inactive” throughout. The result in test [15] was inactive.

Consider `CCCCCC#CC(=O)OC`, for which the Potency entry in test [1], in [2], in test [19], in test [4], in test [14] and in [5] was “inactive” throughout. Further, the Potency entry in test [6], in test [7], in [8], in [9], in test [10] and in test [11] was “inactive” each time. The Potency entry in [12] was “inactive”. Besides, the compound was classed as inactive in [20].

With `Cc1ccc(Cl)c(Nc2ccccc2C(=O)O)c1Cl`, the Potency result in [1], in test [2], in test [4], in test [14], in [5] and in test [6] was “inactive” each time. Besides, the Potency entry in [9], in test [10], in test [11] and in test [13] was “inactive” each time. For the same compound, the compound was classed as inactive in test [20].

Regarding `O=C(/C=C/c1ccccc1)OCCc1ccccc1`, the Potency entry in test [16], in test [17], in [2], in test [3], in [18] and in test [19] was “inactive” in each case. Besides, the Potency entry in test [5], in [6], in test [7], in test [8], in test [9] and in test [11] was “inactive” each time. Also, the Potency result in test [12] and in [13] was “inactive” in each case. Moreover, the Potency in test [4] is 3.44 µM (active). The compound was called inactive in [20] and in test [15].

For the compound `C=C1C[C@@]23CC[C@H]4[C@@](C)(CCC[C@@]4(C)C(=O)O[C@@H]4O[C@H](CO)[C@@H](O)[C@H](O)[C@H]4O)[C@@H]2CC[C@]1(O[C@@H]1O[C@H](CO)[C@@H](O)[C@H](O[C@@H]2O[C@H](CO)[C@@H](O)[C@H](O)[C@H]2O)[C@H]1O[C@@H]1O[C@H](CO)[C@@H](O)[C@H](O)[C@H]1O)C3`, the Potency entry in [16], in test [17], in [2], in test [3], in test [18] and in test [19] was “inactive” throughout. In addition, the Potency entry in [4], in test [14], in test [5], in test [6], in [7] and in test [8] was “inactive” in each case. Besides, the Potency result in test [9], in test [10], in [11], in test [12] and in test [13] was “inactive” throughout. For the same compound, the compound was classed as inactive in [20] and in [15].

For the compound `COc1cc(C(=O)NC2CCN(C)CC2)ccc1Nc1ncc2c(n1)N(C1CCCC1)CC(F)(F)C(=O)N2C`, the values for the Potency in [1], in test [3] and in [19] were 0.112 µM (active), 22.3 µM (active) and 15.8 µM (active), respectively. The Potency entry in [18], in test [4], in test [6] and in test [13] was “inactive” each time.

On to `O=C1NC(=O)c2cc([N+](=O)[O-])ccc21`, for which the Potency entry in test [16], in [17], in test [2], in [3], in test [18] and in test [19] was “inactive” throughout. The Potency result in test [4], in [14], in [5], in test [6], in [7] and in test [8] was “inactive” in each case. The Potency entry in test [9], in [10], in test [11], in test [12] and in test [13] was “inactive” in each case. The outcome in test [20] and in test [15] was inactive.

The values are drawn from PubChem BioAssay (Tox21).
